# High-throughput results from PubChem BioAssay.
# Shown are actives, neighbours in structure and some others; about 1.9% of the full set was active somewhere.
# BCLXL inh: inhibitors of human Bcl-xL, primary screen, biochemical, fluorescence polarization, HTS. Bcl-2-like protein 1 (Homo sapiens), Q07817. 320,000 compounds, 0.7% hits. inhibition, % at 10.9 µM. GST-Bcl-xL / FITC-Bim BH3 peptide fluorescence polarization;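 active means inhibition above the mean of all tested compounds plus 3 SD, cutoff set per campaign, cut at about 30% in these data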;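 further: 0% = DMSO wells and 100% = unlabeled Bim-BH3 peptide competitor; inhibitors lower millipolarization by displacing the labeled peptide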
# Target sequence (Q07817 whole entry, looked up): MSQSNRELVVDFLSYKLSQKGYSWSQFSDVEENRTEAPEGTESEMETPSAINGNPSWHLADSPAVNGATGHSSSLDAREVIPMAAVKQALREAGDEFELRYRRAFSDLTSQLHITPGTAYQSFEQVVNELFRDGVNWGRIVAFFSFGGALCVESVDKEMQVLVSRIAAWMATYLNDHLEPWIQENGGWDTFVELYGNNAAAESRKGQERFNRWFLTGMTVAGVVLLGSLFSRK
# MEX-5 binding: MEX-5 zinc finger RNA-binding disruptors – biochemical, C. elegans, fluorescence polarization, MLPCN library, primary screen; activity score (negative = inhibition of binding), % at 10 µM; MEX-5/FITC-TCR2 RNA binding; hits give low values; 300,000 compounds, 0.38% hits; Zinc finger protein mex-5 (Caenorhabditis elegans), Q9XUB2;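 active means inhibition past about -25% in most replicates, and total fluorescence under double the plate's negative control median, limit read from the data; inconclusive means replicates evenly split on the limit, or fluorescence at least double controls; inactive means too little inhibition in most replicates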;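 further: 0% = DMSO and -100% = 5 µM competing unlabeled TCR2 RNA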
# GLD-1 TGE inh: GLD-1/TGE RNA complex disruptors, primary screen, biochemical, fluorescence polarization; 320,000 compounds, 0.44% hits; Female germline-specific tumor suppressor gld-1 (Caenorhabditis elegans), Q17339; inhibition, % at 5.96 µM; purified GLD-1 + fluorescein TGE RNA;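 active means percent inhibition above a per-plate cutoff, the plate mean of test compounds plus 3 SD, cut at about 30% in these data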;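 further: 0% = DMSO wells with GLD-1 and probe and 100% = wells lacking GLD-1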
# LANA-H2B inh: blockers of LANA interaction with H2A/H2B – biochemical, FP readout, HTS, primary screen; Protein LANA1 (Human herpesvirus 8 type P (isolate GK18)), Q9QR71; cell-free LANA-H2A/H2B peptide, fluorescence polarization; inhibition, % (concentration not given with the values); 320,000 compounds, 0.6% hits; AID 2629, 2010; in the data active means inhibition mostly above about 10%, no sharp cut-off; inactive means mostly below about 6.7%
# MCL1-BIM inh: inhibitors of MCL1 binding to BIM-BH3, primary screen, biochemical, fluorescence polarization. Induced myeloid leukemia cell differentiation protein Mcl-1 (Homo sapiens), Q07820. GST-MCL1 / FITC-Bim-BH3 fluorescence polarization. inhibition, % at 10.9 µM. 320,000 compounds, 0.68% hits;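 active means inhibition above the mean inhibition of all tested compounds plus 3 SD, set per campaign, cut at about 40% in these data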;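 further: 0% = DMSO wells and 100% = unlabeled Bim-BH3 peptide control; higher means more loss of mP so more displacement of Bim peptide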
# CR mimetic SO: reduction of superoxide in aged yeast, primary screen, HTS. S. cerevisiae aged cells, superoxide DHE fluorescence; hits give low values. superoxide response (% of plate mean), % at 10 µM. 330,000 compounds, 0.18% hits;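 active means superoxide response under a set limit, about three screen SD below normal, cut at about 65% in these data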;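 further: yeast aged for seven days with compound at 30 °C before DHE staining; 100% = average MFI of all compound-treated wells on the plate with controls excluded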
# Bcl-xL conf: Bcl-xL inhibitors blocking Bim BH3 binding, confirmation, counter-screen for MCL1 inhibitor project, biochemical, fluorescence polarization; shares compounds with MCL1-BIM inh; GST-Bcl-xL / FITC-Bim BH3 peptide FP binding; inhibition, % at 10.9 µM; 1,700 compounds, 54% hits; AID 2166, 2009;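 active means inhibition above a cutoff equal to the mean inhibition of all tested compounds plus 3 SD, cut at about 30% in these data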;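 further: 0% = DMSO wells and 100% = unlabeled Bim BH3 control peptide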
# MCL1 BIM confirm: inhibitors of MCL1 binding to BIM-BH3, confirmation, biochemical, fluorescence polarization, triplicate. shares compounds with MCL1-BIM inh. GST-MCL1 / FITC-Bim-BH3 fluorescence polarization. 1,700 compounds, 61% hits. inhibition, % at 10.9 µM;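 active means inhibition above the average of all tested compounds plus 3 SD, cut at about 40% in these data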;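 further: 0% = DMSO wells and 100% = unlabeled Bim-BH3 control peptide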
# GLD1 RNA confirm: GLD-1/TGE RNA binding inhibitors, retest, confirmation, biochemical, fluorescence polarization, triplicate. 550 compounds, 10% hits. GLD-1/FL-TGE RNA fluorescence polarization. AID 2459, 2010. shares compounds with GLD-1 TGE inh. inhibition, % at 5.96 µM;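 active means average inhibition across triplicates above the hit cutoff set in the primary screen, cut at about 32% in these data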;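 further: 0% = GLD-1 with RNA probe and DMSO and 100% = wells lacking GLD-1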
# * = called active by the depositor; ? = inconclusive; · = not tested or not shown.
SMILES,BCLXL inh,MEX-5 binding,GLD-1 TGE inh,LANA-H2B inh,MCL1-BIM inh,CR mimetic SO,Bcl-xL conf,MCL1 BIM confirm,GLD1 RNA confirm
Cc1cc(C)c2sc(NC(=O)C3=COCCO3)nc2c1,0.3,1.4,3.3,-5.1,1.8,88.0,·,·,·
Nc1cccc2c1C(=O)N(c1ccccc1)C2=O,69.0*,-25.8*,70.5*,2.6,80.1*,111.3,64.6*,78.8*,67.2*
O=c1[nH]c2cc3c(cc2cc1CN(Cc1nnnn1CC1CCCO1)C1CCCCC1)OCO3 (stereo unspecified),76.7*,-6.3,43.2*,4.3,84.9*,97.3,45.1*,67.9*,-2.4
O=C(O)CCn1c(=O)c2ccccc2c2ccccc2c1=O,2.8,2.9,0.9,2.1,3.0,99.1,·,·,·
Cc1ccc(/C=C/c2ccc(N(C)C)cc2)[n+](C)c1,-15.8,52.7,29.6,-32.7,-42.8,92.3,·,·,·
Cc1cccc(-n2c(SCc3cc(=O)n4ccsc4n3)nc3ccccc32)c1,73.4*,-5.9,42.5*,-0.4,66.7*,85.1,63.4*,88.8*,25.5
O=C1C(Cl)=C(N2CCN(Cc3ccccc3)CC2)C(=O)N1Cc1ccccc1,56.6*,-3.8,34.4*,-0.4,56.0*,99.6,7.3,3.9,7.0
Cc1ccc(-c2nnc(COC(=O)c3cccs3)o2)cc1,3.0,1.3,0.6,4.2,3.0,87.0,·,·,·
O=C(O)CCNc1cc(N2CCN(C(=O)c3ccco3)CC2)c2noc3c2c1C(=O)c1ccccc1-3,78.1*,?,37.5*,2.0,92.8*,107.5,59.4*,-111.1,-216.1
COc1ccc(N2CCCC2)c(NC(=O)c2ccc(Br)o2)c1,48.3*,-5.9,38.0*,-20.2,55.8*,94.1,21.7,16.4,41.1*
COc1ccc(-c2oc3cc(O)c(OC)c(O)c3c(=O)c2OC)cc1,0.8,-3.0,1.0,-9.4,0.9,112.8,·,·,·
COc1ccc(Cl)cc1C(=O)N1CCN(c2ccccn2)CC1,0.6,-1.1,6.1,0.8,-1.3,86.5,·,·,·
CCCOc1ccc(C2C3=C(CCCC3=O)N(CC(=O)O)C3=C2C(=O)CCC3)cc1OCC,81.2*,2.3,32.6*,-0.5,100.9*,88.4,-3.6,-9.8,1.4
O=C(CN1CCN(CC(=O)Nc2cccc(F)c2)CC1)NCC1(N2CCOCC2)CCCCC1,4.8,·,-3.1,·,7.1,78.5,·,·,·
COC(=O)c1ccc2c(c1)SC1=C(CCCC1=O)N2,148.5*,-2.0,96.2*,1.7,176.8*,94.3,118.2*,161.0*,47.9*
CC(C)[C@H](NC(=O)c1ccc(C(C)(C)C)cc1)C(=O)N1CCN(Cc2ccc3c(c2)OCO3)CC1,·,·,1.5,-2.8,·,101.7,·,·,·
O=C1CN(C(=O)COC(=O)COc2ccccc2)c2ccccc2N1,·,·,3.9,0.2,·,93.3,·,·,·
Cc1csc(SCc2c(C(=O)O)oc3ccccc23)n1,106.7*,0.7,62.1*,-4.3,125.0*,101.7,5.8,3.9,-2.1
